# The panel holds about 83,000 compounds, 20% with a hit somewhere; the sample as a whole holds those more often.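 Method: cells in 96-well plates; compound added at one concentration; 48 h incubation; percent growth measured; values under 10 scored active.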 Values without a mark were called inactive. Activity calls are given as the source filed them.
# Columns and labels:
# Experiment in all cases: NCI-60 one-dose screen, 48 h (100 = growth as untreated, 0 = no growth, -100 = all killed)
# Conditions in all cases: 10 µM
# EKVX NSCLC = system: EKVX NSCLC
# SN12C renal = system: SN12C renal
# UO-31 renal = system: UO-31 renal
# TK-10 renal = system: TK-10 renal
# ACHN renal = system: ACHN renal
# A498 renal = system: A498 renal
# CCRF-CEM leukemia = system: CCRF-CEM leukemia
# MOLT-4 leukemia = system: MOLT-4 leukemia
# SR leukemia = system: SR leukemia
# RPMI-8226 leukemia = system: RPMI-8226 leukemia
# OVCAR-8 ovarian = system: OVCAR-8 ovarian
# OVCAR-5 ovarian = system: OVCAR-5 ovarian
# OVCAR-4 ovarian = system: OVCAR-4 ovarian
# SK-OV-3 ovarian = system: SK-OV-3 ovarian
# IGROV1 ovarian = system: IGROV1 ovarian
# OVCAR-3 ovarian = system: OVCAR-3 ovarian
# HS 578T breast = system: HS 578T breast
# NCI/ADR-RES ovarian = system: NCI/ADR-RES ovarian
# T-47D breast = system: T-47D breast
# CAKI-1 renal = system: CAKI-1 renal
SMILES,growth (EKVX NSCLC),growth (SN12C renal),growth (UO-31 renal),growth (TK-10 renal),growth (ACHN renal),growth (A498 renal),growth (CCRF-CEM leukemia),growth (MOLT-4 leukemia),growth (SR leukemia),growth (RPMI-8226 leukemia),growth (OVCAR-8 ovarian),growth (OVCAR-5 ovarian),growth (OVCAR-4 ovarian),growth (SK-OV-3 ovarian),growth (IGROV1 ovarian),growth (OVCAR-3 ovarian),growth (HS 578T breast),growth (NCI/ADR-RES ovarian),growth (T-47D breast),growth (CAKI-1 renal)
Cc1cc(N(CCCNc2ccnc3cc(Cl)ccc23)Cc2ccc3c(c2)OCO3)nc(N2CCOCC2)n1,66.5%,44.7%,3.36% (active),13.9%,14.3%,54.1%,-8.38% (active),-15.9% (active),-27.7% (active),-29.6% (active),31.7%,77.4%,23.1%,90.5%,10.9%,-6.27% (active),34.3%,46.9%,0.442% (active),
OCC1OC(n2cnc3c(N/N=C\c4ccccn4)ncnc32)C(O)C1O (stereo not drawn),7.34% (active),18.9%,-23.5% (active),42.1%,11.8%,,16.8%,21%,20.3%,,23.2%,43.3%,21.6%,11.7%,-6.53% (active),24.3%,14.5%,,25.4%,
O=C(Nc1cccc(Cl)c1)Nc1nccs1,98.1%,87.7%,89.9%,109%,98.5%,99.2%,83.2%,101%,78.5%,91.1%,97.9%,109%,90.6%,100%,97.5%,114%,115%,91%,73%,
CC12O[C@H](C[C@@H](O)[C@H]1O)n1c3ccccc3c3c4c(c5c6ccccc6n2c5c31)C(=O)N(CCCN)C4=O,54.9%,36.2%,57.6%,38.8%,79.4%,42.3%,11.2%,-3.13% (active),0.745% (active),40.2%,33.9%,97.2%,61%,41.8%,,37.8%,43.4%,101%,24%,
COc1ccc(-c2cc(-c3ccc(N(C)C)cc3)c(C#N)c(N3CCCC3)n2)cc1,73.1%,89.2%,81.7%,85.4%,98.5%,106%,79.5%,81.2%,40.8%,38.7%,83.3%,,81.4%,72.7%,64.9%,105%,103%,61.8%,67%,
COc1cc(CNc2ccccc2C(=O)N2CCN(C(=O)c3cc(-c4cc(OC)c(OC)c(OC)c4)n4nc(-c5ccccc5)cc4n3)CC2)cc(OC)c1OC,63.6%,79.4%,19.1%,,51.8%,-5.33% (active),58.8%,68%,8.84% (active),52.1%,65.1%,88.1%,61.5%,59.9%,44.7%,4.83% (active),42.9%,15.6%,60.6%,18.9%
O=C(Nc1ccncc1)C(=O)c1cn(S(=O)(=O)c2cc(Cl)cc(Cl)c2)c2ccccc12,52.3%,73.5%,75.2%,73.1%,,63.1%,67.9%,73%,38%,57.1%,69.1%,,75.5%,97.2%,57.6%,59.7%,69.6%,55.3%,56.8%,54.5%
CC12O[C@H](C[C@@H](OC(=O)c3ccccc3)[C@H]1O)n1c3ccccc3c3c4c(c5c6ccccc6n2c5c31)C(=O)NC4=O,36.4%,33%,-13.9% (active),7.3% (active),,-25.6% (active),64%,64.3%,50.3%,54.6%,86.5%,59.3%,84.5%,12.6%,62%,103%,69.3%,77.8%,59.3%,
CN1CC[C@@H](c2c(O)cc(O)c3c(=O)cc(-c4ccccc4Cl)oc23)[C@@H](O)C1,9.74% (active),26.8%,-5.67% (active),0.554% (active),,-40.8% (active),-9.53% (active),-6.09% (active),-4.82% (active),-32.3% (active),,16.4%,-26.7% (active),,-37.1% (active),13.6%,12.9%,12.2%,4.59% (active),5.1% (active)
O=C(CC(C(=O)c1ccccc1)N1CCOCC1)c1ccccc1 (stereo not drawn),99.2%,87.3%,89.9%,90.8%,,89.9%,9.08% (active),45.7%,28.5%,40.5%,97.3%,,106%,98.3%,106%,,99%,98%,72.1%,100%
CC1(C)OC2=C(CC1Br)C(=O)C(=O)c1ccccc12 (stereo not drawn),-40.1% (active),-75.4% (active),,-22.6% (active),-91.7% (active),101%,-23.1% (active),-25.6% (active),15.9%,-28.1% (active),-46.4% (active),-80.5% (active),-99.4% (active),77.8%,-80.2% (active),-96.5% (active),8.65% (active),-44.7% (active),-45.4% (active),-62.2% (active)
O=C(CC(NC(=O)OCc1ccccc1)C(=O)OCc1ccccc1)OCc1ccccc1 (stereo not drawn),95.7%,102%,103%,,104%,68.1%,47.5%,115%,99.3%,99.2%,99%,103%,109%,95.1%,108%,110%,97.9%,98%,100%,99.3%
COc1cc2c(cc1OC)N(CCO)C1=C(C(=O)OC1)C2c1ccc(Cl)c(Cl)c1 (stereo not drawn),87%,108%,82.3%,,107%,89.3%,92.6%,73.7%,86%,92.1%,103%,111%,104%,106%,110%,112%,103%,104%,88.3%,107%
COc1cc2nc(Nc3cccc(NC(C)=O)c3)nc(N)c2cc1OC,133%,95.5%,78.4%,150%,,95%,-71.1% (active),-89.5% (active),107%,55.7%,99%,117%,107%,118%,26.8%,111%,95.7%,149%,90.1%,127%
O=C(Nc1cccc(Br)c1)c1cc(=O)[nH]c2ccccc12,87.1%,99.7%,97.9%,109%,,111%,84.9%,96.1%,81%,80.2%,92.9%,90.8%,97.6%,97.7%,17.9%,92.4%,105%,88.6%,92.1%,76.6%
COc1ccc(OC)c(/C=C/c2nc(SC)n(-c3ccc(Cl)cc3)n2)c1,61.4%,80.3%,39.6%,,67.9%,,71.4%,73%,41.5%,,78.5%,112%,70%,83.8%,61.8%,,91.2%,,42.8%,64.5%
CCN(CC)CCC(CNc1c(C)cnc2cc(Cl)ccc12)c1ccc(Cl)c(Cl)c1 (stereo not drawn),73.5%,59.1%,44.5%,,54.8%,24.6%,30.3%,25.2%,-19.1% (active),24.5%,65.7%,58.3%,63.6%,84.1%,33.2%,77%,72.3%,63.7%,65.4%,62.1%

# — PubChem BioAssay (NCI)
